Reference: article PMC4552634, “A New Set of Chemical Starting Points with Plasmodium falciparum Transmission-Blocking Potential for Antimalarial Drug Discovery” (PLoS ONE, 2015)
In all, about 13,000 compounds went through this assay and about 3,200 (25%) showed an effect of 50% or more. Some of the results follow.

Each molecule was assayed on P. falciparum stage V gametocytes. Settings: 48 h, 5 µM; inhibitor.
Parameters: BacTiter-Glo ATP luminescence viability of purified stage V gametocytes in 384-well plates, per cent inhibition versus DMSO
In the case of `CCN(CC)CCCN(CCCN(CC)CC)c1cc(C)nc(Nc2ccc(Cl)cc2)n1` [TCMDC-137489], the “% Inhibition” value is reported as 39.75%. `CC(Cc1ccc(OCc2ccc(CCN(C)C)cc2)cc1)NCCc1cccc(Cl)c1` (stereo not shown) [TCMDC-139644] was tested, and the “% Inhibition” value was 101.3%. `COc1ccc(Cn2c(=O)[nH]c3cc(C(=O)NC4CCN(Cc5ccccc5)CC4)ccc3c2=O)cc1` [TCMDC-123588] was tested, and the “% Inhibition” value was -15.29%. `CCN(CC)CCNc1ccnc2[nH]c3ccc([N+](=O)[O-])cc3c12` [TCMDC-131978] was tested, and the “% Inhibition” value was 4.282%. In the case of `Cc1cc(N2CCC(N(C)C)C2)nc(Nc2ccc(Cl)cc2)n1` (stereo not drawn) [TCMDC-137011], the “% Inhibition” value is reported as -3.517%. `CCc1ccc(CN2CCC(CN(c3ccc(N4CCOCC4)c(F)c3)S(=O)(=O)c3ccc(C(C)(C)CC)cc3)CC2)cc1` [TCMDC-135290] was tested, and the “% Inhibition” value was -12.43%. `COc1ccc(Nc2nccc(N3CCC(NC(=O)c4cc5ccccc5s4)C3)n2)cc1` (stereo not shown) [TCMDC-133614] was tested, and the “% Inhibition” value was -3.392%. `O=C(NC1CCCCC1)C1CCCN(C(=O)c2ccc(O)c(-c3ccc(Cl)c(Cl)c3)c2)C1` (stereo not drawn) [TCMDC-140884] was tested, and the “% Inhibition” value was 5.577%. `O=C1c2ccccc2CCC1CCN1CC=C(c2c[nH]c3ccccc23)CC1` (stereo not shown) [TCMDC-140685] was tested, and the “% Inhibition” value was -66.61%. `O=c1cc(NCCCNC2CCc3ccc(Cl)cc32)[nH]c2ccccc12` (stereo not drawn) [TCMDC-139365] was tested, and the “% Inhibition” value was 84.72%. For `O=C(Nc1ccc(Br)cc1)c1cc(Br)ccc1NS(=O)(=O)c1cc(C(F)(F)F)cc(C(F)(F)F)c1` [TCMDC-139753], the “% Inhibition” value was -9.383%. In the case of `COc1cccc(C(=O)NCCc2cccc(Cl)c2)c1OCc1ccccc1` [TCMDC-141235], the “% Inhibition” value is reported as -13.17%. In the case of `CN(C)CCOc1ccc2c(=O)cc(CCc3cccc(F)c3F)n(CC(=O)N(C)Cc3ccc(-c4ccc(C(F)(F)F)cc4)cc3)c2c1` [TCMDC-141375], the “% Inhibition” value is reported as 124.4%. In the case of `CC(=O)N(C)c1cccc(C(=O)Nc2cccc(-c3cccc(-c4nc5c(C)cccc5[nH]4)c3)c2)c1` [TCMDC-137071], the “% Inhibition” value is reported as 44.44%. `CCCCCCOc1ccc(C(=O)NCCC2CCN(CCCCCNC(=O)C=Cc3ccc(Cl)c(Cl)c3)CC2)cc1` [TCMDC-139569] was tested, and the “% Inhibition” value was 13.58%. With `NC1=NC2(CCCCC2)N(OCCCCCCc2ccccc2)C(N)=N1` [TCMDC-131605] the “% Inhibition” value was 26.32%. In the case of `COc1cccc(CCNC(C)Cc2ccc(OCCCCOc3ccccc3)cc2)c1` (stereo not shown) [TCMDC-140020], the “% Inhibition” value is reported as 127.9%. In the case of `CN(C)CCNC(=O)NC1CN(c2ncnc3cc(-c4ccccc4)sc23)C1` [TCMDC-134388], the “% Inhibition” value is reported as -2.865%. For `CCC(C)NS(=O)(=O)c1ccc2nc(Nc3ccc(C)c(Cl)c3)n([C@H](C)C(C)(C)C)c2c1` (stereo partly drawn) [TCMDC-136238], the “% Inhibition” value was 38.05%. For `O=C(O)C(F)(F)F.c1cc(-c2ccc(CNC3CCOCC3)cc2)cc(-c2nc3ccccc3[nH]2)c1` [TCMDC-132572], the “% Inhibition” value was 48.89%. `Cn1c(-c2ccccc2)cc2c3c(=O)cc(C(F)(F)F)[nH]c3ccc21` [TCMDC-123876] was tested, and the “% Inhibition” value was 31.04%. `COc1cccc(CCc2c(CCNCCCCCCNCCc3ccccc3)ccc(OC)c2OC)c1` [TCMDC-132105] was tested, and the “% Inhibition” value was 111.5%. In the case of `COc1cc(C(=O)N2N=C(c3c(-c4ccccc4)c4cc(Br)ccc4[nH]c3=O)CC2c2cccc([N+](=O)[O-])c2)cc(OC)c1OC` (stereo not drawn) [TCMDC-124218], the “% Inhibition” value is reported as 43.01%. With `O=C(Nc1ccc(-c2csc3nccn23)cc1)c1ccc(Cl)cc1` [TCMDC-137159] the “% Inhibition” value was 11.24%. With `FC(F)(F)c1cccc(NC(=S)NN=Cc2ccccn2)c1` [TCMDC-123509] the “% Inhibition” value was 31.63%. `Cc1ccccc1C1CCN(c2ncc(C(=O)Nc3ccccc3)cc2Cl)CC1` [TCMDC-134630] was tested, and the “% Inhibition” value was -30.75%. `Nc1ncc(-c2ccc(F)c(Cl)c2)c(N)n1` [TCMDC-137296] was tested, and the “% Inhibition” value was -16.29%. For `COc1ccccc1C1CCN(CCCCNC(=O)c2ccc(/C=C/c3cc(Cl)cc(Cl)c3)cc2)CC1` [TCMDC-138241], the “% Inhibition” value was 103.9%. `NC1CCCN(Cc2ccc(-c3cccc(-c4nc5ccccc5[nH]4)c3)cc2)C1` (stereo not shown) [TCMDC-133880] was tested, and the “% Inhibition” value was 58.58%. With `COc1cccc2c1CCN(CCN1CCC(NC(=O)c3ccc(-c4cccc(Cl)c4Cl)cc3)CC1)C2` [TCMDC-135476] the “% Inhibition” value was 76.97%. In the case of `COc1ccc(-c2nc(NC(=O)CS(=O)(=O)c3ccc(OC)cc3)sc2C)cc1` [TCMDC-125152], the “% Inhibition” value is reported as -0.7393%. For `COc1cc(NC(=O)C(c2ccc(Cl)cc2)C(C)C)cc(OC)c1` (stereo not shown) [TCMDC-124823], the “% Inhibition” value was 74.52%. `O=C(NCC1CCN(Cc2cccc(C(F)(F)F)c2)C1)c1cc(-c2cccc(C(F)(F)F)c2)cs1` (stereo not drawn) [TCMDC-134483] was tested, and the “% Inhibition” value was 53.9%. In the case of `O=C(Cc1ccc(F)cc1)NC1CCN(c2ccnc3cc(Cl)ccc23)C1` (stereo not drawn) [TCMDC-133668], the “% Inhibition” value is reported as 7.133%. For `COc1nc(N)ncc1C(=O)NC1CN2CCC1CC2` (stereo not shown) [TCMDC-131574], the “% Inhibition” value was 17.61%. With `CC(C)CNC(=S)N1CCCN(c2nc3ccc(Cl)cc3s2)CC1` [TCMDC-139465] the “% Inhibition” value was 24.85%. For `COc1ccc2nccc([C@H](O)CN3CCC(NCc4ccc5c(c4C)OCCO5)CC3)c2n1` [TCMDC-136066], the “% Inhibition” value was 21.32%. For `CS(=O)(=O)c1cccc(-c2ccc3oc(C(N)=O)c(NC(=O)c4cccs4)c3c2)c1` [TCMDC-138862], the “% Inhibition” value was 19.31%. In the case of `CCCC(C)Nc1nc(C)cc(NCCC(=O)Nc2ccc(OC)cc2)n1` (stereo not shown) [TCMDC-134762], the “% Inhibition” value is reported as 20.26%. For `O=C(NCCCCCN1CCC(c2c[nH]c3ccccc23)C1)Nc1ccc(Cl)c(Cl)c1` (stereo not drawn) [TCMDC-139169], the “% Inhibition” value was -42.12%. `CC1CCN(c2nc(C(=O)Nc3cccc4c3CCCC4)c(C(C)C)s2)CC1` [TCMDC-134662] was tested, and the “% Inhibition” value was 11.59%. In the case of `COc1ccc(CN(C)Cc2ccc(NC(=O)c3cccc4c(=O)c5cccc(C)c5[nH]c34)cc2)cc1OC` [TCMDC-131852], the “% Inhibition” value is reported as 2.818%. `COc1ccc(NC(=O)NC2CCN(CCCCCNC(=O)/C=C/c3ccc(Cl)c(Cl)c3)C2)c(OC)c1` (stereo not shown) [TCMDC-139525] was tested, and the “% Inhibition” value was 95.6%. For `CN(C)Cc1ccc(-c2ccc(NC(=O)c3ccc4c(=O)n(Cc5ccccc5)cnc4c3)cc2)cc1` [TCMDC-132361], the “% Inhibition” value was 121.5%. `N#Cc1ccc(-c2ccc(OCC(O)CN3CCCN(C(=O)C(c4ccc5c(c4)OCO5)N4CCN(C/C=C/c5ccccc5)CC4)CC3)cc2)cc1` (stereo not drawn) [TCMDC-141496] was tested, and the “% Inhibition” value was 18.87%. For `O=C(NCCCCCCNCc1ccc(-c2ccccc2)cc1)Nc1ccc(Cl)c(Cl)c1` [TCMDC-140706], the “% Inhibition” value was 4.226%. `CC(C)(CNC(=O)C1CCN(Cc2ccc(Cl)cc2)CC1)c1nc(-c2ccc(Cl)c(O)c2)c(-c2ccncc2)[nH]1` [TCMDC-141138] was tested, and the “% Inhibition” value was -35.73%. In the case of `CC(C)CCNc1nc(NCCCc2ccccc2)c2cc(O)ccc2n1` [TCMDC-138381], the “% Inhibition” value is reported as 95.75%. In the case of `CC(C)(C)c1ccc(NC(=O)N[C@@H]2CCN(c3ccnc4ccccc34)C2)cc1` [TCMDC-141573], the “% Inhibition” value is reported as 101%.
